Assay results: PMC4336329 (PLoS ONE, 2015)
Among all 310,000 compounds or so, about 14,000 (4.5%) showed an effect of 50% or more. The effect is printed as a negative number. For the sample, strong results were picked, then their nearest neighbours and some compounds at random.

Target: human ether-à-go-go-related gene (hERG) potassium channel (human, UniProt Q12809)
Test: primary screen, population patch clamp on CHO cells stably expressing hERG; higher = less effect of the substance
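Also: peak tail current of the secondary pulse compared with the same well before compound.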

Sequence of human ether-à-go-go-related gene (hERG) potassium channel (Q12809 whole entry, looked up): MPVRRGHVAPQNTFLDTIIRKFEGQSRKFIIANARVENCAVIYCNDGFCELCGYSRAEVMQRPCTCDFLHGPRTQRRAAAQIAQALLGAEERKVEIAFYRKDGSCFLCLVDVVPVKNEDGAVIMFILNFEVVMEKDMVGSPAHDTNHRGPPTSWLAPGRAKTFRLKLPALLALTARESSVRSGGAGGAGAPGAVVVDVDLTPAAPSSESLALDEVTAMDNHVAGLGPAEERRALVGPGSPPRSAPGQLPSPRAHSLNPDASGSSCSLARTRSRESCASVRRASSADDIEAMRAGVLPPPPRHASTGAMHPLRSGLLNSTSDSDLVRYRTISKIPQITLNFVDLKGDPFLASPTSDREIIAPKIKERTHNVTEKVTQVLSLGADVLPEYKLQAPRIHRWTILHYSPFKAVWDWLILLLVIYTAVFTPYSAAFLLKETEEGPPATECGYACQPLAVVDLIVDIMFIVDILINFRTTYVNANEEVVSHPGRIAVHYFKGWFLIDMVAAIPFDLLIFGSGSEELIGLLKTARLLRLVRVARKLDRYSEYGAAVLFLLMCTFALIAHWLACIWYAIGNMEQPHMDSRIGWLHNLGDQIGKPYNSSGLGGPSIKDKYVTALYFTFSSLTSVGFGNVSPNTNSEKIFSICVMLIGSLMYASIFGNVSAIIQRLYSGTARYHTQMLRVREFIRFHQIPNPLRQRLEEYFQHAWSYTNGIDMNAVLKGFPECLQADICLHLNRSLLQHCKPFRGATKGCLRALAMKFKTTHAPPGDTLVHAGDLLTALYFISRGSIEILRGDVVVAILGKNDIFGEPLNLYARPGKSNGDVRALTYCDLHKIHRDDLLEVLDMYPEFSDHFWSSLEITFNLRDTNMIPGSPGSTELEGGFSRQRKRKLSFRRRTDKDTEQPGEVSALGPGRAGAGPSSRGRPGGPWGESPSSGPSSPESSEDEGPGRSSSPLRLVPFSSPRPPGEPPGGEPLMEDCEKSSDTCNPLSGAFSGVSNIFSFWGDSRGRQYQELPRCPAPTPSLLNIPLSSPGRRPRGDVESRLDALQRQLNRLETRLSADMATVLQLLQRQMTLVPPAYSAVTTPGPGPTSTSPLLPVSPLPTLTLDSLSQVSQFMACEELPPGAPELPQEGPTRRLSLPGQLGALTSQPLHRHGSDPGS

**Q.** `COc1ccc(-n2nc(C(=O)NCC(=O)NC3CCCC(C)C3C)c3ccccc3c2=O)cc1` (centres unmarked) was tested. Which “hERG current change (%, negative = inhibition) at 10uM” value did it give?
**A.** 8.55%

**Q.** With `COc1ccc(OCC(=O)Nc2cccc(S(=O)(=O)N(C)c3ccccc3)c2)c([N+](=O)[O-])c1` as the molecule, how does the “hERG current change (%, negative = inhibition) at 10uM” value read?
**A.** -6.21%

**Q.** With `CCOC(=O)c1c(NCC(C)C)c2ccccc2[nH]c1=O` as the molecule, how does the “hERG current change (%, negative = inhibition) at 10uM” value read?
**A.** -1.01%

**Q.** Which “hERG current change (%, negative = inhibition) at 10uM” value does the source give for `Cc1ccc(CNC(=O)C2CCC(=O)N(CCc3cccc(F)c3)C2)cc1` (centres unmarked) here?
**A.** -38%

**Q.** How did the “hERG current change (%, negative = inhibition) at 10uM” value turn out when `COc1ccc2c(c1OC)C(=O)OC2c1c(O)n(C2CCCCC2)c(=O)[nH]c1=O` (centres unmarked) was run?
**A.** -68.8%

**Q.** How did the “hERG current change (%, negative = inhibition) at 10uM” value turn out when `COCC(=O)N1CCCC(N(C)CCc2ccc(OC)c(OC)c2)C1` (centres unmarked) was run?
**A.** 8.28%

**Q.** `CCn1nc(C)c(CN2CCCC(CO)(Cc3cccc(Cl)c3)C2)c1C` (centres unmarked) was tested. Which “hERG current change (%, negative = inhibition) at 10uM” value did it give?
**A.** -40.8%

**Q.** How did the “hERG current change (%, negative = inhibition) at 10uM” value turn out when `O=C1NC(=S)N/C1=C/c1cc([N+](=O)[O-])ccc1N1CCOCC1` was run?
**A.** -62.9%

**Q.** `COc1ccc(/C=C(\NC(=O)c2ccc(C)cc2)C(=O)NCCCn2ccnc2)cc1` was tested. Which “hERG current change (%, negative = inhibition) at 10uM” value did it give?
**A.** -86.4%

**Q.** Which “hERG current change (%, negative = inhibition) at 10uM” value does the source give for `CCCc1cc(=O)n2[nH]c(CCc3ccccc3)nc2n1` here?
**A.** 14.1%

**Q.** Which “hERG current change (%, negative = inhibition) at 10uM” value does the source give for `CC1CCC(C(C)C)C(OC(=O)COC(=O)c2cc(O)ccc2N)C1` (centres unmarked) here?
**A.** 12.9%

**Q.** How did the “hERG current change (%, negative = inhibition) at 10uM” value turn out when `OCCC1CN(Cc2ccccc2O)CCN1CCCc1ccccc1` (centres unmarked) was run?
**A.** -74.8%

**Q.** Which “hERG current change (%, negative = inhibition) at 10uM” value does the source give for `O=C(Cn1ccc(C(F)(F)F)n1)Nc1cccc(S(=O)(=O)N2CCCCC2)c1` here?
**A.** -60.5%

**Q.** How did the “hERG current change (%, negative = inhibition) at 10uM” value turn out when `CCCCNc1ccc(S(=O)(=O)c2cccc([N+](=O)[O-])c2)cc1[N+](=O)[O-]` was run?
**A.** -22.2%

**Q.** `Cc1ccc(-c2csc(NC(=O)C[n+]3cc(-c4ccccc4)n4c3CCC4)n2)cc1.[Cl-]` was tested. Which “hERG current change (%, negative = inhibition) at 10uM” value did it give?
**A.** -57%

**Q.** `COc1ccc(C(C(O)C(=O)c2c[nH]c3ccccc23)N2CCN(c3ccccc3)CC2)cc1` (centres unmarked) was tested. Which “hERG current change (%, negative = inhibition) at 10uM” value did it give?
**A.** -13.8%

**Q.** For `O=C(CSc1cc(Cl)ccc1Cl)Nc1ccc(N2CCOCC2)cc1`, which “hERG current change (%, negative = inhibition) at 10uM” value is on record?
**A.** -58.3%

**Q.** How did the “hERG current change (%, negative = inhibition) at 10uM” value turn out when `COC(=O)CSc1ccc2nnc(-c3ccc(F)cc3)n2n1` was run?
**A.** -43.7%

**Q.** How did the “hERG current change (%, negative = inhibition) at 10uM” value turn out when `CCOC(=O)C1(CCOc2ccccc2)CCN(Cc2ccc(OCCO)cc2)CC1` was run?
**A.** -77.9%

**Q.** For `Cl.OC(COc1c(F)cc(Br)cc1F)CN1CCOCC1` (centres unmarked), which “hERG current change (%, negative = inhibition) at 10uM” value is on record?
**A.** 2.28%

**Q.** Which “hERG current change (%, negative = inhibition) at 10uM” value does the source give for `O=C(N/C(=C\c1cccc([N+](=O)[O-])c1)C(=O)N1CCOCC1)c1cccc(Br)c1` here?
**A.** -4.26%

**Q.** `CN(C)CCN(C(=O)c1ccc2c(c1)OCCO2)c1nc2ccc(Cl)cc2s1.Cl` was tested. Which “hERG current change (%, negative = inhibition) at 10uM” value did it give?
**A.** -1.19%

**Q.** With `O=C(CN1CCN(c2ncccn2)CC1)NCc1ccc2c(c1)OCO2` as the molecule, how does the “hERG current change (%, negative = inhibition) at 10uM” value read?
**A.** 20.4%

**Q.** Which “hERG current change (%, negative = inhibition) at 10uM” value does the source give for `O=C(Nc1cccc(O)c1)C1CC(c2c(F)cccc2Cl)=NO1` (centres unmarked) here?
**A.** -15.6%

**Q.** With `O=C(c1ccccc1)n1ccc2ccccc21` as the molecule, how does the “hERG current change (%, negative = inhibition) at 10uM” value read?
**A.** -28%

**Q.** Which “hERG current change (%, negative = inhibition) at 10uM” value does the source give for `COc1ccccc1CN1CCC(CNS(=O)(=O)c2cc(-c3cc(C)no3)ccc2OC)CC1` here?
**A.** -58.2%

**Q.** How did the “hERG current change (%, negative = inhibition) at 10uM” value turn out when `COc1cc(CC(=O)N2CCC(n3nccc3NC(=O)C3CC3)CC2)cc(OC)c1OC` was run?
**A.** 12.8%

**Q.** For `CN(C)CCCN(C(=O)c1ccc(C(=O)c2ccccc2)cc1)c1nc2c(F)cccc2s1`, which “hERG current change (%, negative = inhibition) at 10uM” value is on record?
**A.** -67.3%

**Q.** `CC(=O)Nc1cccc(C(=O)Nc2ccccc2C(=O)O)c1` was tested. Which “hERG current change (%, negative = inhibition) at 10uM” value did it give?
**A.** 7.39%

**Q.** How did the “hERG current change (%, negative = inhibition) at 10uM” value turn out when `COc1ccc(C2=NOC(Cn3nc(C(=O)O)cc3-c3ccccc3)C2)cc1` (centres unmarked) was run?
**A.** -10.3%

**Q.** Which “hERG current change (%, negative = inhibition) at 10uM” value does the source give for `Cl.O=C(CN1CCN(Cc2ccccc2)CC1)Nc1ccc2c(c1)CCC2` here?
**A.** -47.6%

**Q.** Which “hERG current change (%, negative = inhibition) at 10uM” value does the source give for `CCn1c(SCc2nc3ccccc3c(=O)[nH]2)nnc1-c1ccncc1` here?
**A.** -11.7%

**Q.** For `COc1cc(/C=C2/C(=O)N(c3ccc([N+](=O)[O-])cc3)N=C2N2CCOCC2)ccc1O`, which “hERG current change (%, negative = inhibition) at 10uM” value is on record?
**A.** -42.2%

**Q.** How did the “hERG current change (%, negative = inhibition) at 10uM” value turn out when `CC1Cc2ccccc2N1C(=O)COC(=O)Cc1ccc(F)cc1` (centres unmarked) was run?
**A.** -13.9%

**Q.** How did the “hERG current change (%, negative = inhibition) at 10uM” value turn out when `CN1CCC(=O)N([C@H](CO)Cc2ccccc2)CC1` was run?
**A.** 12%

**Q.** How did the “hERG current change (%, negative = inhibition) at 10uM” value turn out when `COc1ccc(C(=O)C2CCCN(C(=O)Cn3ccc(C)n3)C2)cc1OC` (centres unmarked) was run?
**A.** 19.1%

**Q.** How did the “hERG current change (%, negative = inhibition) at 10uM” value turn out when `O=C(NC1CCCCC1)C(c1ccncc1)N(Cc1ccc(F)cc1)C(=O)c1ccccn1` (centres unmarked) was run?
**A.** -5.49%

**Q.** Which “hERG current change (%, negative = inhibition) at 10uM” value does the source give for `Cc1cc(C)cc(-n2c(SC(C)C(=O)NCc3ccc4c(c3)OCO4)nc3ccccc3c2=O)c1` (centres unmarked) here?
**A.** 11.3%

**Q.** Which “hERG current change (%, negative = inhibition) at 10uM” value does the source give for `CCOC(=O)c1ccc(N=c2sc(C(=O)OC)cc(=O)n2Cc2ccco2)cc1` here?
**A.** 13.7%

**Q.** Which “hERG current change (%, negative = inhibition) at 10uM” value does the source give for `O=C(Nc1ccccc1)N(CCCN1CCOCC1)Cc1cc2cc3c(cc2[nH]c1=O)OCCO3` here?
**A.** -2.99%

**Q.** `COc1ccc(C(=O)C2CCN(C(=O)c3ccco3)CC2)cc1` was tested. Which “hERG current change (%, negative = inhibition) at 10uM” value did it give?
**A.** -13.4%

**Q.** For `COC(=O)CSc1nc2nc(C)cc(C)n2n1`, which “hERG current change (%, negative = inhibition) at 10uM” value is on record?
**A.** 4.29%

**Q.** Which “hERG current change (%, negative = inhibition) at 10uM” value does the source give for `CCn1c(CCNC(=O)c2ccc(Cl)c(Cl)c2)nnc1SCCOc1ccc(OC)cc1` here?
**A.** -8.77%

**Q.** `CCOCCCN(C)C1CCN(C(=O)c2oc3ccccc3c2NC(=O)COc2ccc(F)cc2)CC1` was tested. Which “hERG current change (%, negative = inhibition) at 10uM” value did it give?
**A.** -80.1%

**Q.** How did the “hERG current change (%, negative = inhibition) at 10uM” value turn out when `CC(C)C(=O)NC(=S)Nc1ccccc1N1CCN(C(=O)c2ccc(Cl)cc2)CC1` was run?
**A.** -3.55%

**Q.** Which “hERG current change (%, negative = inhibition) at 10uM” value does the source give for `CC(=Nc1ccc2c(c1)CCC2)c1c(O)n(C)c(=O)n(C)c1=O` here?
**A.** -3.93%

**Q.** For `O=C(NCCNc1ccccc1[N+](=O)[O-])c1cc(F)c(F)cc1Cl`, which “hERG current change (%, negative = inhibition) at 10uM” value is on record?
**A.** -52.1%

**Q.** Which “hERG current change (%, negative = inhibition) at 10uM” value does the source give for `OCCCNc1nc(-c2ccc(Cl)cc2)nc2ccccc12` here?
**A.** -63.1%

**Q.** With `O=C1[C@@H]2[C@H](C(=O)N1O)[C@H]1C=C[C@@H]2C1` as the molecule, how does the “hERG current change (%, negative = inhibition) at 10uM” value read?
**A.** -5.3%

**Q.** For `Cc1cc(C(=O)NNC(=S)Nc2cccc(C(F)(F)F)c2)nn1C`, which “hERG current change (%, negative = inhibition) at 10uM” value is on record?
**A.** 30.1%

**Q.** Which “hERG current change (%, negative = inhibition) at 10uM” value does the source give for `CC(C)CN(C(=O)COC(=O)c1ccc2c(c1)NC(=O)CS2)C1CCS(=O)(=O)C1` (centres unmarked) here?
**A.** 13.1%

**Q.** Which “hERG current change (%, negative = inhibition) at 10uM” value does the source give for `O=S(=O)(Nc1cccnc1)c1cccc(C(F)(F)F)c1` here?
**A.** -2.26%

**Q.** Which “hERG current change (%, negative = inhibition) at 10uM” value does the source give for `O=C(c1ccccc1)N1CN2CN(C(=O)c3ccccc3)CC([N+](=O)[O-])(C2)C1` here?
**A.** 21.8%

**Q.** Which “hERG current change (%, negative = inhibition) at 10uM” value does the source give for `Cc1ccc(S(=O)(=O)N2CCOC2CNC(=O)C(=O)NCCN2CCOCC2)cc1` (centres unmarked) here?
**A.** 10.6%

**Q.** For `CC(=O)Nc1ccc(C(=O)CSc2nc3ccccc3n2CC(=O)N2CCCC2)cc1`, which “hERG current change (%, negative = inhibition) at 10uM” value is on record?
**A.** 11.1%

**Q.** With `CCn1c(SCC#N)nc2c(c1=O)C1(CCCC1)Cc1ccccc1-2` as the molecule, how does the “hERG current change (%, negative = inhibition) at 10uM” value read?
**A.** 2.38%
